Structures are written as SMILES. The campaign covered roughly 1,900 compounds. About 250 (13%) were called active. About 4% were inconclusive and are not listed.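 How the source made its calls: active means fitted curve reaches 40% rescue activity at or below the top valid dose, in every test run; inconclusive means test runs disagree, some active and some inactive; inactive means every run misses the threshold or moves the wrong way.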 A selection follows. Measured potencies and affinities stand elsewhere.

Results on 25 compounds are retold here after PubChem BioAssay AID624405 (Broad Institute, 2012).

A short description of the test: suppressors of statin myotoxicity in myotubes, dose response, cell-based, C2C12 myotubes, ATP luminescence, cherry pick (AID 624405).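 Further: myotubes are challenged with simvastatin at 10 µM to lower ATP.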 To be noted: C2C12 myotubes + simvastatin, 48 h, scaled: DMSO wells 0, geranylgeraniol wells 100; series mostly up to 19.5 µM.
Take `Fc1ccccc1OCCCN1CCOCC1`: the result was inactive.

In the case of `C[C@H]1CN([C@@H](C)CO)C(=O)c2cc(/C=C/c3ccccc3)cnc2O[C@@H]1CN(C)C(=O)Nc1ccccc1F`, the outcome was inactive.

As for `C=CCSc1nc(C)c2cc(C)cc(C)c2n1`, the outcome was inactive.

On to `CC(C)(CSc1ncccn1)NS(=O)(=O)c1ccccc1`, for which the result was inactive.

For the compound `O=S(=O)(NCc1csc(-c2cccs2)n1)c1cccc(C(F)(F)F)c1`, the outcome was inactive.

With `COc1ccc(NC(=O)N(C)C[C@H]2OCCCC[C@H](C)Oc3ccc(NS(=O)(=O)c4c(C)noc4C)cc3C(=O)N([C@@H](C)CO)C[C@H]2C)cc1`, the outcome was inactive.

Turning to `Cc1cc(C)n(C(=O)c2ccc(S(=O)(=O)NCC3CCCO3)cc2)n1` (stereo not given), the result was inactive.

Turning to `C[C@@H]1CN([C@@H](C)CO)C(=O)c2cccc(NC(=O)C3CCCCC3)c2O[C@H]1CN(C)S(=O)(=O)c1ccc(Cl)cc1`, the outcome was inactive.

Take `C[C@@H]1CCCCO[C@@H](CN(C)Cc2ccc(Cl)c(Cl)c2)[C@H](C)CN([C@@H](C)CO)C(=O)c2cc(NC(=O)Cc3ccccc3)ccc2O1`: the result was inactive.

On to `O=c1cc(CN2CCN(Cc3ccccc3)CC2)c2cc3c(cc2o1)CCC3`, for which the outcome was inactive.

For `Cc1cccn2c(=O)c3cc(C(=O)NCCC4=CCCCC4)n(C)c3nc12`, the outcome was inactive.

Take `Cc1sc2nc3ccc(N4CCCCC4)nn3c(=O)c2c1C`: the outcome was inactive.

Consider `CN(C)C(CNC(=O)NC1CCCCC1)c1cccnc1` (stereo not given), for which the outcome was inactive.

Consider `C[C@@H]1CN([C@@H](C)CO)C(=O)c2cc(NC(=O)Nc3ccc(F)cc3)ccc2O[C@@H](C)CCCCO[C@H]1CN(C)Cc1ccncc1`, for which the outcome was inactive.

With `COC(=O)c1cc(OC)c(OC)cc1NC(=O)Nc1cccc(C(C)=O)c1`, the result was inactive.

Turning to `C[C@H]1CN([C@@H](C)CO)C(=O)Cc2cc(NC(=O)Cc3ccccc3)ccc2O[C@@H]1CN(C)Cc1ccc(Oc2ccccc2)cc1`, the outcome was inactive.

As for `O=C(COc1cccc(C(F)(F)F)c1)Nc1ccc(S(=O)(=O)N2CCCC2)cc1`, the outcome was inactive.

As to `O=C(c1cnccn1)N1CCN(C/C=C/c2ccccc2)CC1`, the outcome was inactive.

Consider `O=C(OCCOc1ccc(Br)cc1)c1cnccn1`, for which the outcome was inactive.

Turning to `C[C@H]1CN([C@@H](C)CO)C(=O)c2cc(NC(=O)C3CC3)ccc2O[C@@H]1CN(C)CC1CCCCC1`, the outcome was inactive.

`C[C@H](CO)N1C[C@H](C)[C@H](CN(C)Cc2ccc(C(F)(F)F)cc2)Oc2c(NC(=O)Nc3cccc4ccccc34)cccc2C1=O`: the result was inactive.

`C[C@@H]1CN([C@H](C)CO)C(=O)c2cc(NC(=O)Nc3cccc4ccccc34)ccc2O[C@@H](C)CCCCO[C@@H]1CN(C)Cc1ccc2c(c1)OCO2`: the result was inactive.

Take `COc1ccc(NC(=O)Nc2ccc3c(c2)C(=O)N([C@@H](C)CO)C[C@H](C)[C@@H](CN(C)Cc2ccc(C(F)(F)F)cc2)OCCCC[C@H](C)O3)cc1`: the result was inactive.

Consider `C[C@@H]1CN([C@@H](C)CO)C(=O)c2cccc(NC(=O)C3CCOCC3)c2O[C@@H]1CN(C)S(=O)(=O)c1cn(C)cn1`, for which the result was inactive.

Take `COC(=O)[C@H]1[C@H](CO)[C@H]2Cn3c(ccc(C4=CCCCC4)c3=O)[C@H]2N1CC1CCCCC1`: the outcome was inactive.
